# In PubChem BioAssay (EPA / NIEHS):
# Active and inactive are the calls of the source. Rule for the calls: active = hit-call score of the fitted dose curve at least 0.9, where 1 is the maximum; inactive = score below 0.9.
# Experiment: APR_HepG2_p53Act_24hr: Apredica 24-hour HepG2 Assay for p53 Activation (AID 2282913)
# Conditions: high-content imaging, actives raise or lower the signal
# Procedure: APR_HepG2_24hr is a cell-based, multiplexed-readout assay that uses HepG2, a human liver cell line, with measurements taken at 24 hours after chemical dosing in a 384-well plate.APR_HepG2_p53Act_24hr is one of 10 assay component(s) measured or calculated from the APR_HepG2_24hr assay. It is designed to make measurements of dna content, a form of viability reporter, as detected with fluorescence intensity signals by HCS Fluorescent Imaging technology.Data from the assay component APR_HepG2_p53Act_24hr was analyzed into 1 assay endpoint. This assay endpoint, APR_HepG2_p53Act_24hr, was analyzed with bidirectional fitting relative to DMSO as the negative control and baseline of activity. Using a type of viability reporter, measures of protein for gain or loss-of-signal activity can be used to understand the signaling at the pathway-level as they relate to the gene TP53. Furthermore, this assay endpoint can be referred to as a primary readout, because this assay has produced multiple assay endpoints where this one serves a signaling function. To generalize the intended target to other relatable targets, this assay endpoint is annotated to the dna binding intended target family, where the subfamily is tumor suppressor.
# Cells were treated with dimethyl sulfoxide (DMSO) as a solvent control at a final concentration of 0.5% v/v or with compounds in DMSO with a resulting final DMSO concentration of 0.5% v/v. Compound treatment was done at concentrations of 0.39, 0.78, 1.56, 3.12, 6.24, 12.5, 25, 50, 100, and 200 uM in duplicate on each plate. Cells were treated with compounds for 1, 24, or 72 hr. Carbonyl […] m-chloro-phenylhydrazone (CCCP) and taxol were used as positive controls for mitochondrial function and cytoskeletal stability, respectively; DMSO served as the negative control for this experiment. Cells were fixed by the direct addition of 50 uL formaldehyde in Hank's Balanced Salt Solution (HBSS) to a final concentration of 3.7%. After incubation in the fixation medium for 30 min at room temperature (293-298 K), cells were rinsed twice with HBSS and treated with cell permeabilization buffer (16 uL of 0.5% Triton X-100) for 10 min at room temperature (293-298 K) before labeling. For mitochondrial membrane potential and mitochondrial measurements, pre-fixed cells were incubated with 50 uL of MitoTracker Red CMXRos (Invitrogen) at a concentration of 250 nM for 30 min before fixation. In the remaining cases, post-fixed cells were labeled by incubation with a multiplexed mixture of primary antibodies in HBSS for 60 min at room temperature (293-298 K) to detect immunoreactivity of c-Jun (1:500), phospho-histone H3 (1:100), phospho-histone H2A.x (1:200), p53 (1:400), alpha-tubulin (1:200) and Hoechst 33342 (2 ug/mL). Cells were labeled for multiplexed imaging on two separate plates: a) Hoechst 33342, MitoTracker Red, phospho-histone H3, and alpha-tubulin, and b) Hoechst 33342, phospho-histone H2A.x, and c-Jun. A final rinse with HBSS (50 uL) was performed before analysis. The primary and secondary antibodies for the proteins were phospho-histone H3 (rabbit anti-phospho-histone H3 and FITC-donkey anti-rabbit IgG), phospho-histone H2A.x (mouse anti-phospho-histone H2A.x and FITC-donkey anti-mouse IgG), c-Jun (rabbit anti-phospho-c-Jun and Cy3-donkey anti-rabbit IgG), p53 (sheep anti-p53 and Cy5-donkey anti-sheep IgG), alpha-tubulin (mouse anti-alpha-tubulin and Cy5-donkey anti-mouse IgG). These antibodies are available as the CellCiphr HepG2 assay kit (Millipore).Digital images of each well were captured using a Cellomics ArrayScan VTI (Thermo Scientific Cellomics) (0.8 NA objective, 0.63x optical coupler, and XF-93 filter set) at 20x magnification. The images were acquired using the autofocus feature of the ArrayScan instrument, which entails the following steps. First, the camera focuses on channel 1 (Hoechst 33342), where nuclei are identified. Second, a Z offset of 1 um is used for capturing mitochondria (MitoTracker Red). […]
SMILES,outcome,AC50
CCCCCCCCCCCCN1CCCC1=O,inactive,–
N#C[C@@H]1CC(F)(F)CN1C(=O)CNC1CC2CCC(C1)N2c1ncccn1 (stereo not given in full),inactive,–
CC(C)(C)c1ccc(O)c(C(C)(C)C)c1,inactive,–
C#C[C@]1(O)CC[C@H]2[C@@H]3CCC4=CC(=O)CC[C@@H]4[C@H]3CC[C@@]21C,inactive,–
CCc1nn(C2CCCCC2)c2cc(C3(C#N)CCC(C(=O)O)CC3)ccc12 (stereo not given),inactive,–
O=c1c(-c2ccc(O)cc2)coc2cc(O)ccc12,inactive,–
O=C(OCCOCCOC(=O)c1ccccc1)c1ccccc1,inactive,–
CC1=C(/C=C/C(C)=C/C=C/C(C)=C/C(=O)O)C(C)(C)CCC1,inactive,–
NC(=O)N1C(=O)C(C(=O)c2cc(Cl)cs2)c2cc(F)c(Cl)cc21 (stereo not given),–,105 µM (active)
CCCCC(CC)COC(=O)CCCCC(=O)OCC(CC)CCCC (stereo not given),inactive,–
CCCCCCCCOC(=O)CCCCCCCCC(=O)OCCCCCCCC,inactive,–
Cc1oc(-c2ccccc2)nc1CCOc1ccc(C[C@H](Nc2ccccc2C(=O)c2ccccc2)C(=O)O)cc1,–,107 µM (active)
O=C(/C=C/c1ccc(O)cc1)CC(=O)/C=C/c1ccc(O)cc1,inactive,–
NC(=O)N(O)[C@@H]1C=C[C@H](Oc2cccc(Oc3ccc(F)cc3)c2)C1,–,105 µM (active)
CN1CCN(c2ccccc2/C=C2\SCCN(c3ccc(Cl)c(Cl)c3)C2=O)CC1,–,23.5 µM (active)
Nc1cccc2c(N)cccc12,–,96.2 µM (active)
O=[N+]([O-])c1ccc(O)cc1,inactive,–
CCCCCCCCCCCCCCCS(=O)(=O)Oc1ccccc1,inactive,–
CC(C)(C)c1cccc(C(C)(C)C)c1O,–,100 µM (active)
Cc1cc(C)c(O)c(C)c1,inactive,–

SMILES,outcome,AC50
C[C@@H]1C[C@H]2[C@@H]3CCC4=CC(=O)C=C[C@]4(C)[C@@]3(F)[C@@H](O)C[C@]2(C)[C@@]1(O)C(=O)COP(=O)(O)O,–,27.5 µM (active)
COc1ccc([N+](=O)[O-])cc1N,inactive,–
CCN(CC)CCNc1ccc(CNC=O)c2sc3ccc(OC)cc3c(=O)c12,–,2.62 µM (active)
c1ccc2c(c1)Cc1ccccc1-2,inactive,–
CC(=O)CC(C)(C)O,–,0.106 µM (active)
CCOC(=O)CC(O)(CC(=O)OCC)C(=O)OCC,inactive,–
CCC(C)(C)C1CCC(O)CC1 (stereo not given),–,122 µM (active)
Cc1cc(CCN2CCN(c3nsc4ccccc34)CC2)cc2c1NC(=O)CC2(C)C,–,18.2 µM (active)
CCCCCCCCC(=O)O,inactive,–
C=C(C)C(=O)OCCC(F)(F)C(F)(F)C(F)(F)C(F)(F)C(F)(F)C(F)(F)F,inactive,–
CCCOc1sc(C(=O)N2CCC(c3cc(CN)ccc3F)CC2)c(C)c1Br,–,4.2 µM (active)
CCCCC[C@H](O)CC(=O)CCc1ccc(O)c(OC)c1,inactive,–
CC(C)(C)c1cc(C(C)(C)C)c(O)c(C(C)(C)C)c1,inactive,–
CC(=O)NC1(c2cccc(F)c2)CCN(CC[C@@]2(c3ccc(Cl)c(Cl)c3)CN(c3ccccc3)C(=O)CO2)CC1,–,21.6 µM (active)
CN(C)C=O,inactive,–
CCCCCCCCCCCCc1ccccc1S(=O)(=O)O,–,120 µM (active)
CCCCCCC(=O)O,inactive,–
CCCCCCCC(=O)O,inactive,–
CCCCOCCO,inactive,–
O=C(O)Cc1cc(I)c(Oc2cc(I)c(O)c(I)c2)c(I)c1,–,72.2 µM (active)
